From PubChem BioAssay AID720489 (Milwaukee Institute for Drug Discovery, 2013)
The list shows a part of the results. Values without a mark were called inactive. Activity calls are given as the source filed them.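 The calls were made as follows: active = fluorescence interference ratio at or below 0.8 quencher or at or above a set limitenhancer; inactive = the rest.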

Assay: compounds quenching or enhancing NS3h-DNA Cy5 signal – biochemical, ChemBridge library, Cy5-DNA-NS3h complex, artefact control for HCV NS3 helicase inhibitor project, confirmation (AID 720489);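 also: ratio of compound fluorescence to mean of negative controls so 1 means no interference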
Conditions: Cy5-dT15 DNA/NS3h fluorescence interference counterscreen; at 100 µM

| Compound | fluorescence interference ratio |
| --- | --- |
| Cc1ccc(C(=O)C[n+]2cc(-c3ccccc3)n3c2CCCCC3)cc1 | 1.02 |
| Cc1ccc(C(=O)NCCNc2ccc([N+](=O)[O-])cc2)cc1 | 0.955 |
| N#Cc1c(N)nc2sc(C(=O)Nc3ccccc3)c(N)c2c1-c1ccco1 | 0.783 (active) |
| COc1cc(/C(O)=C(\C#N)c2nc3ccccc3n2C)cc(OC)c1OC | 0.722 (active) |
| COc1cc(C=C2C(=O)NC(=O)NC2=O)ccc1OCCOc1ccc([N+](=O)[O-])cc1 | 0.667 (active) |
| CCN(CC)c1ccc(C=C2C(=O)N(C)C(=O)N(C)C2=O)c(O)c1 | 1 |
| COc1ccc(C(=O)Oc2ccc3oc(=O)cc(C)c3c2)cc1OC | 0.772 (active) |
| CC(C)(C)N1C(=O)NC(=O)C(=Cc2cccs2)C1=O | 0.788 (active) |
| O=C(NC(=S)Nc1ccc(-c2nc3cc(Cl)ccc3o2)cc1)c1ccco1 | 1.01 |
| CCOc1ccc(C=C2C(=O)NC(=O)NC2=O)cc1Cl | 0.902 |
| COc1ccc(N2C(=O)C=CC2=O)c([N+](=O)[O-])c1 | 0.746 (active) |
| O=C1NC(=O)C(=Cc2cc([N+](=O)[O-])cc(Br)c2O)C(=O)N1 | 0.747 (active) |
| O=c1c2c(nc3cc(-c4cccc(F)c4)[nH]n13)CCS2 | 0.718 (active) |
| CCN(CC)c1ccc(NC(=O)/C(=C\c2ccccc2)NC(C)=O)cc1 | 1.09 |
| C=CCN1C(=O)/C(=C\c2cc(OC)c(O)c([N+](=O)[O-])c2)C(=O)NC1=S | 0.746 (active) |
